rRNA inh HTS: selective bacterial rRNA inhibition in E. coli | E. coli WT GFP vs humanized-ribosome RFP mutants, fluorescence, 24 h; stronger effect = lower value; DMSO median 0, no signal -100 | GFP signal change (wild-type ribosome), % (concentration not given with the values) | 1.6% of 350,000 active;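 active means significant combined selectivity score with lowered wild-type GFP, culture density cut under 30%, mutant RFP and density less affected; inactive means any of these conditions unmet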
FGF22 binding: FGF22 (human) thermal shift binding; recombinant FGF22 thermal shift, SYPRO orange fluorescence; percent of sucrose octasulfate shift, DMSO zero; activity (Tm shift, normalised), % at 9.99 µM; Q9HCT0; 1.5% of 340,000 active;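 active means mean Tm shift, scaled 0 neutral to 100 positive control, at about 1.3% or above, every replicate too, limit read from the data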
Target sequence (Q9HCT0 whole entry, looked up): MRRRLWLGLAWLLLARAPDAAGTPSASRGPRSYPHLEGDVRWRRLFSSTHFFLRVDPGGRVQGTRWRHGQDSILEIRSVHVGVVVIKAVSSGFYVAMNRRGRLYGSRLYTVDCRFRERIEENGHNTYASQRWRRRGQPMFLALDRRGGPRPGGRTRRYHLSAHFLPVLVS
KLK7 zymogen act: activates the human kallikrein-7 zymogen | 0.9% of 370,000 active | P49862 | purified proKLK7, EDANS-DABCYL substrate fluorescence; 100% is mature enzyme control, 0% vehicle | activation, % at 7 µM;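 active means activation above the mean of all tested compounds plus 3 SD, computed per campaign excluding outliers beyond control limits, cut at about 13% in these data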
ADAM10 inh: inhibits human ADAM10. O14672. recombinant ADAM10, EDANS/DABCYL FRET peptide cleavage, 3 h. inhibition, % at 7 µM. 0.62% of 370,000 active. AID 720582;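 active means inhibition above a per-campaign cutoff equal to the mean of compounds falling between control-based bounds plus 3 SD, cut at about 20% in these data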;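 further: 0% = DMSO wells while the 100% control is not disclosed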
ADAM17 inh: ADAM17 inhibition, QFRET primary screen | P78536 | recombinant ADAM17, EDANS/DABCYL FRET peptide cleavage | inhibition, % at 6.95 µM | 0.83% of 370,000 active | AID 720648;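 active means inhibition above the mean of compounds lying between control limits plus 3 SD, set per campaign, cut at about 8.5% in these data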;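 further: 0% = DMSO-only wells as the low control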
Active calls of the source: *; i = inactive; / = no result given. Only some compounds are listed: those with a hit (about 3.8% of all), similar ones and a draw of the others.

SMILES	rRNA inh HTS	FGF22 binding	KLK7 zymogen act	ADAM10 inh	ADAM17 inh
CC(=O)Cc1nsc(NC(=O)c2ccc(-c3cccc(Cl)c3)o2)n1	-15	1.4*	-1	-36	-9
O=C(Nc1ccc(Cl)c(Cl)c1)N[C@H]1CC[C@H](CCn2cc(C3CCCCC3)nn2)O[C@H]1CO	-7	0	/	/	/
O=C(COC(=O)c1ccccc1)NCCC1=CCCCC1	-28*	0	-1	-7	-6
COc1cc(/C=N/NC(=O)c2cc(-c3ccc4c(c3)OCO4)n[nH]2)ccc1O	-26*	0	0	8	-4
CN(c1ccc(C(=O)NCCSCc2ccccc2)cc1)S(=O)(=O)c1ccccc1	/	/	1	13	3
C[C@H](CO)N1C[C@H](C)[C@@H](CN(C)C(=O)Nc2cccc3ccccc23)Oc2ccc(NC(=O)C3CC3)cc2C1=O	4	0	/	/	/
O=C(COc1ccc([N+](=O)[O-])cc1)NNC(=O)Nc1ccc([N+](=O)[O-])cc1	-19*	0	0	-8	0
Cc1cccc2sc(NC(=O)C3CCN(S(=O)(=O)c4cc([N+](=O)[O-])ccc4Cl)CC3)nc12	2	0	0	20*	6
COc1ccc2c3c([nH]c2c1)[C@@H](CO)N(C(=O)CN(C)C)CC31CCN(CC2CCCCC2)CC1	5	0	/	/	/
COc1ccc(S(=O)(=O)N[C@@H]2CC[C@H](CC(=O)NCCc3ccccc3)O[C@H]2CO)cc1	0	0	/	/	/
COc1ccc(/C=C/c2c([N+](=O)[O-])c(=O)n(C)c(=O)n2C)cc1	3	43*	0	-4	-2
Cc1cc2nc(N3C(=O)CNC3=S)sc2cc1C	-2	43*	-1	-27	-12
COC(=O)C1=NN(C(=O)c2ccc(Br)cc2)C(O)(C(C)(C)C)C1 (centres undefined)	-24*	0	0	2	-1
COc1cccc(CN2[C@H](CO)[C@H](c3ccccc3)C23CN(Cc2ccccc2OC)C3)c1	-1	/	/	/	/
CCOc1ccc(C(C)NC(=S)NCc2ccc(Cl)cc2)cc1 (centres undefined)	-1	43*	0	10	3
COc1ccc(S(=O)(=O)Nc2cc3c4c(oc3c3ccccc23)CCCC4=O)cc1	/	/	0	9	7
CCOC(=O)C1=C(CSc2nc3c(cc2C#N)CCC3)OC(N)=C(C#N)C1c1ccccc1 (centres undefined)	/	/	5	-96	-30
CCc1cc(=O)oc2c3c(cc(OCC(=O)NCCCn4ccnc4)c12)OC(C)(C)CC3	/	0	8	i	i
O=C(COc1ccc(S(=O)(=O)NC2CCCC2)cc1)NCC1CCCO1 (centres undefined)	10	43*	1	2	-3
O=P1(Nn2cnnc2)C=C(c2ccccc2)OC(c2ccccc2)=C1	/	/	0	8	4
Cc1ccc(Cn2c(SCC(=O)N3CC(=O)Nc4ccccc43)nc3ccccc3c2=O)cc1	-9	0	-1	16	8.9*
Cc1cc(N(C)C)ccc1N=Nc1ccc(N)cc1	-51*	-1	0	14	7
COc1cccc2sc(N(CCCN(C)C)C(=O)c3ccc(S(=O)(=O)N4CCCc5ccccc54)cc3)nc12	-59	0	0	-7	1
O=C(NCCC1=CCCCC1)c1ccc([N+](=O)[O-])cc1	/	/	0	3	3
COc1ccc(N(C)S(=O)(=O)c2ccc(C)cc2)c([N+](=O)[O-])c1	-20	0	0	-2	0
CCOC(=O)C1=C(O)/C(=C/c2ccc(OCC(=O)O)c(OCC)c2)SC1=Nc1ccccc1	-13	43*	0	-7	-5
c1ccc(CNc2nc(N3CCN(Cc4ccccc4)CC3)nc3ccccc23)cc1	-43*	0	-1	-52	-19
COCC(=O)N(C)C[C@H]1Oc2ncc(C#CC3(O)CCCC3)cc2C(=O)N([C@@H](C)CO)C[C@H]1C	3	0	/	/	/
O=C(Nc1ccc2c(c1)OCO2)c1ccc([N+](=O)[O-])cc1[N+](=O)[O-]	-19*	0	1	-8	0

High-throughput results: PubChem BioAssay, several laboratories
